# RXFP1 agonist = RXFP1 (human) receptor agonism; HEK293T-RXFP1 cAMP TR-FRET, 30 min; response scale: percent of porcine relaxin response, buffer zero; Potency, µM (highest dose often 57.5 µM), for inactives: top-dose activation, hits mostly activators; actives 0.3% (n = 370,000); also: potency is read from the fitted curve at half-maximal effect; % is scaled to controls: 0 for no effect and ±100 for the full control effect; nearly all actives have a fitted effect of over 60% in size
# Target sequence (Q9HBX9 whole entry, looked up): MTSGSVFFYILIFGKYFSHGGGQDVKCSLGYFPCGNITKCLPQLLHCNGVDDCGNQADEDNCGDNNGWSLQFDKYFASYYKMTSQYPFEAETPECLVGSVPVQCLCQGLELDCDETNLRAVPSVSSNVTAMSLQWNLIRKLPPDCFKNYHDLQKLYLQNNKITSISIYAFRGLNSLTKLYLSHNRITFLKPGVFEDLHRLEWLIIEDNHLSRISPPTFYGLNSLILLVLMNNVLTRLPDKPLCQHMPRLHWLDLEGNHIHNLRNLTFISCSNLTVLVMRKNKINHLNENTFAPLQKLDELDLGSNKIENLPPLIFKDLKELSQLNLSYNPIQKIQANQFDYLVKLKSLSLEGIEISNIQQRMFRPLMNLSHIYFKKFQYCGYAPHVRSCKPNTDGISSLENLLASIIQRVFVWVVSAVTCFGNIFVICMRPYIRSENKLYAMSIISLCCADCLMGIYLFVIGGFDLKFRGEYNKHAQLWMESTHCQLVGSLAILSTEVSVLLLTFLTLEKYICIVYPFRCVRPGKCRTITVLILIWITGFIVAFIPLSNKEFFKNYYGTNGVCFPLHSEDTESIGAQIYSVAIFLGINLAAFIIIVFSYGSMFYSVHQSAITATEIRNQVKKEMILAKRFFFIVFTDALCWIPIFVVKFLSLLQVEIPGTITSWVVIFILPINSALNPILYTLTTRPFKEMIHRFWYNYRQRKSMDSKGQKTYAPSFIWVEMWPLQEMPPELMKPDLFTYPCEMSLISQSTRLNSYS
#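 HEK293 cells stably expressing RXFP1, treated 30 min at 37C with compounds plus PDE4 inhibitor Ro 20174; cAMP measured by HTRF TR-FRET. Normalized to buffer and 29 nM porcine relaxin; EC50 by Hill fit.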
# PTHR1 ag = agonists of human PTHR1 parathyroid hormone receptor. actives 0.075% (n = 410,000). HEK293 GP2 PTHR1 cells, GloSensor cAMP luminescence, 1 h. AID 743266. Potency, µM (top dose mostly 115 µM), inactives show at the top dose activation, usual class: activators; also: potency is read from the fitted curve at half-maximal effect; nearly all actives have a fitted effect of over 55% in size
#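 HEK-293-derived GP2 cells expressing PTHR1 and a GloSensor cAMP reporter, 3,000/well, plated overnight, given luciferin plus IBMX (each 0.5 mM as added) for 1 h at 37 °C, then compound for 1 h at 37 °C. Luminescence was read after 15 min at room temperature.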
# gsp ag = activates gsp, the McCune-Albright syndrome mutation; Potency, µM (highest dose often 76.9 µM), inactives show top-dose activation (cAMP increase), actives largely listed as activators; AID 624287; gsp mutant cells, cAMP HTRF, 30 min; actives 0.13% (n = 340,000); active = well fitted activation curve with a large enough effect; inconclusive = small, poorly fitted or top-dose-only effect, or another doubt; inactive = no such curve, though single readings can be large or run the other way; cell line not stated here;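 also: phosphodiesterase inhibitor Ro 20-1724 added with compounds to block cAMP breakdown; potency is read from the fitted curve at half-maximal effect; nearly all actives have a fitted effect of over 60% in size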
#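 Cells stably selected in G418 were plated at 2000/well, grown 16-24 hr, then given compounds in DMSO with the PDE inhibitor […] (300 uM solution added) for 30 min at 37C; cAMP was read by HTRF.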
# gsp antagonist = antagonizes gsp, the McCune-Albright syndrome mutation | actives 0.4% (n = 340,000) | Potency, µM (top dose mostly 76.9 µM), for inactives: top-dose activity change, negative = inhibition, most hits filed as inhibitors | gsp-mutant cells, cAMP HTRF, 30 min; calls by dose curve; cell line not stated here;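 also: intracellular cAMP measured with PDE inhibitor Ro 20-1724 present during compound exposure; potency is read from the fitted curve at half-maximal effect; % is scaled to controls: 0 for no effect and ±100 for the full control effect; nearly all actives have a fitted effect of over 65% in size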
#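 Cells in G418 medium, seeded 16-24 h, 37C; buffer exchange to DPBS + 1 mM CaCl2, 0.5 mM MgCl2, 0.05% BSA; cpds in DMSO + […] (300 uM stock), 30 min 37C; HTRF cAMP detection.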
# RXFP1 antagonist = blocks the human relaxin receptor RXFP1. HEK293-RXFP1, relaxin-stimulated cAMP HTRF, 30 min; hits give low values. actives 0.59% (n = 350,000). Q9HBX9. AID 1259400. activity change, negative = inhibition, % at 57.5 µM;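 active = activity change of -60% or lower, but not beyond a set lower limit; inconclusive = change between -60% and -40%, or beyond the set limit; inactive = change above -40%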; also: % is scaled to controls: 0 for no effect and ±100 for the full control effect
# An asterisk follows results filed as active; i = inactive; ? = inconclusive; / = no result given; [ ] = another dose, or the depositor's remark. Hits are enriched below; roughly 1% of the tested compounds scored in any of these assays. Unless noted, calls follow the shape of the dose curve; as a rule, active = well fitted curve in the direction sought with a large enough effect; inconclusive = small, poorly fitted or top-dose-only effect, or another doubt; inactive = no such curve, though single readings can be large; an effect the other way counts as inactive or inconclusive.
SMILES,RXFP1 agonist,PTHR1 ag,gsp ag,gsp antagonist,RXFP1 antagonist
FC(F)(F)c1nc(=S)c2ccccc2[nH]1,0.3%,-22.8%,2.24µM*,25.1%,8.5
COc1ccccc1Nc1c2c(nc3ccc(NC(=O)c4cccc(F)c4)cc13)CCCC2,-0.8%,-91.2%,/,/,-75.0*
COc1ccccc1CNC(=O)CCCn1c(=O)c2ccccc2n(Cc2ccc(C)cc2)c1=O,?,-11.7%,/,/,/
Cc1cc(C)nc(NS(=O)(=O)c2ccc(NC(=O)CSc3nc(-c4ccccc4)c(C#N)c(=O)[nH]3)cc2)n1,17.8µM*,i,?,28.1%,19.1
CCOc1ccc(CNC(=O)C2CCN(C(=O)c3sccc3-n3cccc3)CC2)cc1,-1.0%,-17.8%,/,/,-10.4
Cc1ccc(C2CC(=O)N(Cc3ccccc3F)c3c2c(C)nn3-c2nc(C)cc(C)n2)cc1 (centres undefined),2.9%,-5.2%,/,/,-2.5
N/C(Cc1ccc(Cl)c(Cl)c1)=N\OC(=O)c1cccs1,0.4%,-8.1%[57.5 µM],-25.8%,-21.0%,-6.1
Cn1c(=O)c2c(nc(SCCN3CCOCC3)n2C)n(C)c1=O,?,i,8.91µM*,3.3%,3.5
O=C(Nc1nc(-c2ccccc2)cs1)c1ccc2c(=O)n3c(nc2c1)CCCCC3,0.1%,-42.4%,-76.3%,39.8µM*,-21.0
COc1ccccc1CNc1cc(-c2ccccc2)nc2nncn12,0.5%,-25.2%,/,/,/
CCOC(=O)C1=C(N)OC2=C(C(=O)CC(C)(C)C2)C1c1ccc(C)s1 (centres undefined),-3.8%,-11.0%,-6.0%[15.4 µM],-18.8%,-61.6*
Cc1cc(OCC(=O)Nc2ccncc2)ccc1Cl,0.0%,-21.4%,10.5%[15.4 µM],-4.7%,4.3
CN(C)CCNC(=O)/C(=C/c1ccc(-c2ccc(Cl)cc2Cl)o1)NC(=O)c1ccccc1,-0.9%,i,23.4%,3.9%,-69.8*
O=C(NNC(=O)c1cc(-c2cccnc2)nc2ccccc12)Nc1ccc(Cl)cc1,-0.3%,-32.3%,-10.1%[15.4 µM],-5.5%,-73.0*
COC(=O)[C@H](CC(C)C)N(Cc1ccccc1)S(=O)(=O)N(Cc1ccccc1)[C@@H](CC(C)C)C(=O)OC,/,-39.3%,/,-9.7%,/
O=C(Cc1ccccc1)Nc1cc(-c2nc3cc(Cl)ccc3o2)ccc1Cl,6.0%,i,/,/,/
COc1ccc(NC(=O)NCc2cccnc2)cc1,26.8%,-5.3%,?,?,-2.0
Cc1cc2nc(-c3ccc(SCc4ccc(C(=O)O)cc4)nc3)[nH]c2cc1C,3.7%,-42.5%,-17.8%[15.4 µM],-7.5%,-97.7*
O=C(Nc1nc2ccsc2c(=O)s1)c1ccc(Cl)cc1,12.6µM*,-28.3%,?,2.3%,2.7
CCCCNc1c(-c2ccc(OC)c(SC3CCCCC3)c2)nc2ccc(C)cn12,/,-10.7%,?,31.6µM*,/
N#C/C(=C\c1cccc(Oc2ccccc2)c1)C(=O)N1CCOCC1,-0.5%,-30.1%,12.4%[15.4 µM],1.4%,-101.8*
CCn1c(CN2CCCCC2)nc2cc(S(=O)(=O)N3CCCCC3)ccc21,-1.2%,2.4%,-2.8%,11.2µM*,8.7
O=C(Cn1c(-c2cccs2)cc2cc(Cl)ccc21)NCc1ccccc1,15.9%,i,/,/,-15.5
Cc1cccc(N(C)C(=S)Oc2ccc3c(c2)CCC3)c1,/,/,/,/,-62.8*
Cc1ccccc1-c1noc(-c2ccc(N3CCC(C)CC3)c([N+](=O)[O-])c2)n1,-5.2%,i,/,/,/
Cc1ccc(C(=O)N/C(=C\c2ccc(-c3cccc([N+](=O)[O-])c3)o2)C(=O)NCCCN(C)C)cc1,1.2%,i,-17.9%,0.0%,-33.8
COc1cccc(C2=NS(=O)(=O)N(C)C(C(=O)Nc3cccc(O)c3)=C2)c1,0.1%,-21.8%,/,/,-25.8
Cc1cc(=O)[nH]c(SCC(=O)c2c(N)n(C)c(=O)n(C)c2=O)n1,?,i,25.1µM*,35.6%,13.0
Cc1ccc(C(=O)N2CCN(c3ccccc3)CC2)cc1S(=O)(=O)N1CCCC1,-0.4%,-15.4%[57.5 µM],-39.8%,31.6µM*,4.1
